The full ranking holds about 35,000 sequences; the median of “fluorescence intensity (a.u.)” is about 10,000, and the highest 2% start at about 52,000. The list comes from a sample in which the highest values are over-represented; it also holds similar and randomly drawn sequences.
Each sequence was assayed against T1, OsWOX13 (Oryza sativa, UniProt Q5QMM3 1-267) (assay: protein-binding microarray (RPBM); PBS, 2% BSA, 51.3 ng/ul salmon testes DNA, 50 uM zinc acetate, 200 nM TF, 25 C, 1 h; high values mean tight binding). Settings: protein: recombinant; tags: N-terminal polyhistidine and DsRed monomer fusion (pET32a); label: CyDye5-dUTP incorporated in the synthesized complementary strand; 3' TTTTT single-stranded linker to array surface; dsDNA, one strand shown.
T1 sequence: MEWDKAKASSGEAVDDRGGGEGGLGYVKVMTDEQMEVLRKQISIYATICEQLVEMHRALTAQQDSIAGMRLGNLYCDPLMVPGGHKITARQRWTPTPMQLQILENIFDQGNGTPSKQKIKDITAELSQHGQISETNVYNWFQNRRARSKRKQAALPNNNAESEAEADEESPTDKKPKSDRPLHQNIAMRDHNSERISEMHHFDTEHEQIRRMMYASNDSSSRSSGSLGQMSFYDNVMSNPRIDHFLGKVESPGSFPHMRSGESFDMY
Outline: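 Per-feature fluorescence intensity (arbitrary units), read on an Axon 4000B scanner, is the binding signal. Transcription factors carrying an N-terminal polyhistidine tag and DsRed fusion were expressed in E. coli BL21-CodonPlus and purified on Ni–NTA. A custom Agilent array, made double-stranded by primer extension with Cy5-dUTP and blocked with 2% BSA, was incubated with 200 nM protein in PBS, 2% BSA, salmon testes DNA and 50 µM zinc acetate at 25 °C for 1 h and then washed.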

Sequence	binding signal
TTCTAATAATTTGATATTAGGTCATTCCCTAATATTCGTGCGGAGTCACCTAGTGCAG	25000 fluorescence intensity (a.u.)
TTATTAATTTGTAATAGGTGTATTTCGGTCTTATTAAACTCGGAGTCACCTAGTGCAG	19600 fluorescence intensity (a.u.)
AACATGGAGAATATGCTAATTAGTAAAACATGTTGAAGTGCGGAGTCACCTAGTGCAG	3290 fluorescence intensity (a.u.)
CGCGTGTGGTGATTGGCTGGCTCTTTGCCTCATCATGGGCCGGAGTCACCTAGTGCAG	34100 fluorescence intensity (a.u.)
CTTGATTTATTATTTACCATGTTAGAAATGTTTATTTATACGGAGTCACCTAGTGCAG	29600 fluorescence intensity (a.u.)
AATTAACAATTTACCAAATTATTAGTTATCAACACTAATTCGGAGTCACCTAGTGCAG	11300 fluorescence intensity (a.u.)
TATCACTAATAATTTAGCTCAGTTTGACAAGACGGATATCCGGAGTCACCTAGTGCAG	4380 fluorescence intensity (a.u.)
CCACCTCTAATGAAGAGGTGATTGCAACCATTCATCTCTTCGGAGTCACCTAGTGCAG	12000 fluorescence intensity (a.u.)
CACCAGTGATCTTATAATTGTAAATTTTGATCCAAGATTCCGGAGTCACCTAGTGCAG	3800 fluorescence intensity (a.u.)
ATTAACTATAAATGATTTGGAGTCAATAGTTGGCTATAATCGGAGTCACCTAGTGCAG	16100 fluorescence intensity (a.u.)
TTTGATGGGAATTTGTTTCAGATATGCTTACGTGCACATACGGAGTCACCTAGTGCAG	13800 fluorescence intensity (a.u.)
CACTTAACTGAACACTTACTTCTCGGTGACAAGTGAAATGCGGAGTCACCTAGTGCAG	10800 fluorescence intensity (a.u.)
TTTTACATGATTGGATGACAAAGCCTATTTCGTTTTGTTGCGGAGTCACCTAGTGCAG	53100 fluorescence intensity (a.u.)
AATCAAATTGCCACTTAAATCTATTGCCTCAAGTGAACAGCGGAGTCACCTAGTGCAG	16100 fluorescence intensity (a.u.)
TTTTATAATTATATAGCACACCCCACTTCACACGCATATCCGGAGTCACCTAGTGCAG	15300 fluorescence intensity (a.u.)
GTATAAATTTGGACAGATTGTGATTAGATTTATAGTCCTACGGAGTCACCTAGTGCAG	29800 fluorescence intensity (a.u.)
CTCCACTAATCTAAAATTTGTTTAATGGATCATTGCATCACGGAGTCACCTAGTGCAG	16000 fluorescence intensity (a.u.)
TCACAATAGATAATTTATTCACTGAAAATTTTAGTTTTGGCGGAGTCACCTAGTGCAG	11100 fluorescence intensity (a.u.)
CTGCAACTAAATTTTAGGATTAATTTAAGGAACTTTCGGGCGGAGTCACCTAGTGCAG	11300 fluorescence intensity (a.u.)
GTCATAAATTGATCCATACATATCATAGTAAAGCGTGGGTCGGAGTCACCTAGTGCAG	33400 fluorescence intensity (a.u.)
CGGATTGATCGACGGCGAAGAATGAAGCTCACCAGAATTTCGGAGTCACCTAGTGCAG	5290 fluorescence intensity (a.u.)

Sequence	binding signal
ATTGATTTACGGGATTGAAGTTAGTATAATTACATGTAAGCGGAGTCACCTAGTGCAG	53600 fluorescence intensity (a.u.)
GATCGATTTGGTTTTGTTGATTTGATCTGGCCGGACAAGGCGGAGTCACCTAGTGCAG	3980 fluorescence intensity (a.u.)
GATTCCCTTCTTTTCTTTGGTTGATTTCTTTCTGTATTTCCGGAGTCACCTAGTGCAG	5880 fluorescence intensity (a.u.)
AGGGTTAAATTGTCAAAATTTGTGCGACACAAACACACTCCGGAGTCACCTAGTGCAG	10900 fluorescence intensity (a.u.)
TATGATTCTTTTCTAAAAGATTGATACGACATATCAATATCGGAGTCACCTAGTGCAG	5300 fluorescence intensity (a.u.)
TCCAAAATCAATCAATTAAAACCCATAGTTATTGTTGACTCGGAGTCACCTAGTGCAG	53500 fluorescence intensity (a.u.)
ACGAATCTAATGAGCCTAATTAATCCATGATTAGCCTATGCGGAGTCACCTAGTGCAG	21200 fluorescence intensity (a.u.)
GGATTAATTAGGCTTAATAAATTCATCTCGCAGTTTTCTGCGGAGTCACCTAGTGCAG	26200 fluorescence intensity (a.u.)
GAAATAAATTTTGGATTGGCTATGTTAATATGATATGACCCGGAGTCACCTAGTGCAG	25900 fluorescence intensity (a.u.)
CATTTGATTGTATTTCCATCTTATTCTTAATCTGTATAAGCGGAGTCACCTAGTGCAG	32100 fluorescence intensity (a.u.)
TGCAGTGATAATTTAGGATTATTTAAGATTTGCACAGTGGCGGAGTCACCTAGTGCAG	12500 fluorescence intensity (a.u.)
GTTTGTGATTAATCTGATTTCGTACTATTAACGTGCAACTCGGAGTCACCTAGTGCAG	31300 fluorescence intensity (a.u.)
TATAAATAACTTTGAAGATTGAATCGACATATCATACGATCGGAGTCACCTAGTGCAG	21200 fluorescence intensity (a.u.)
GATAATTGAGGGATTATTTTATGGATATACTAGATCTGCACGGAGTCACCTAGTGCAG	52400 fluorescence intensity (a.u.)
ACCATTGATGGTCCCAATTTAAAATATTTGGCCGAATCTTCGGAGTCACCTAGTGCAG	3840 fluorescence intensity (a.u.)
TGTCTGACTGACTGACTGGCTGCTGCTGCTGCTCATTCCTCGGAGTCACCTAGTGCAG	23800 fluorescence intensity (a.u.)
TATAACTAATTATTTAATCGTTAATAAGCTGTTCCGCTAACGGAGTCACCTAGTGCAG	25600 fluorescence intensity (a.u.)
TGCTAAAATTTTGACAATATTGTTAACTTGCTCTAGTTTACGGAGTCACCTAGTGCAG	6920 fluorescence intensity (a.u.)
TGTAACTATTATATAAATTGGCTATTAAGTTTGACTATAGCGGAGTCACCTAGTGCAG	17800 fluorescence intensity (a.u.)
TTCGTGCCTTTTGTTTGATAATTTCTTCATGCTATCTTTTCGGAGTCACCTAGTGCAG	3660 fluorescence intensity (a.u.)
GTGCTCTTGATTGGCACATGAGCCTTGGCGGCGGTGACCTCGGAGTCACCTAGTGCAG	35600 fluorescence intensity (a.u.)

Sequence	binding signal
GTTAGATTAGATTGGTACCTCATGTTACCTCGTACCTCATCGGAGTCACCTAGTGCAG	55700 fluorescence intensity (a.u.)
ATCCAATCATACTCCAAGATCTGAAGAGAAGGAGGGATTGCGGAGTCACCTAGTGCAG	11900 fluorescence intensity (a.u.)
CGATTGATTGATTCTTGGTGCTCACTATCTCTAAATTGATCGGAGTCACCTAGTGCAG	59600 fluorescence intensity (a.u.)
ACAAAATAAAATGATGGGCATTTTCTTCAGTTACAATTTCCGGAGTCACCTAGTGCAG	3910 fluorescence intensity (a.u.)
CACTATTAATTGTGCTTAGAGCAAGTTTAATAGTGTAGCCCGGAGTCACCTAGTGCAG	9860 fluorescence intensity (a.u.)
TTGACTGATTGCACGTCCAACCATAATTTCTTTTCGTCCACGGAGTCACCTAGTGCAG	58600 fluorescence intensity (a.u.)
ATACTGCTGTAACATTTGATTGGATTGAAAGGATATCGCTCGGAGTCACCTAGTGCAG	20500 fluorescence intensity (a.u.)
CACGATGATTGTTTGTATATGGAAACACCAAAATGGTCTACGGAGTCACCTAGTGCAG	54700 fluorescence intensity (a.u.)
AAAGCATTCATGTTAATTTTCTCCTAACTCAAATCGAATGCGGAGTCACCTAGTGCAG	3260 fluorescence intensity (a.u.)
GTAATTGGGCTTTCTTTGGGTAGTTATCGCTGGGCTTAATCGGAGTCACCTAGTGCAG	6360 fluorescence intensity (a.u.)
TAACTAATTACCAAACAGATCGTACCCCACCATAAGAATCCGGAGTCACCTAGTGCAG	29200 fluorescence intensity (a.u.)
ATATTATTATATTATAATTATACTGTATTTATATCTGATACGGAGTCACCTAGTGCAG	9100 fluorescence intensity (a.u.)
GCTCCGGCGAGGCGAGGTCGGAGATCCCACCGCCGTGTCGCGGAGTCACCTAGTGCAG	65500 fluorescence intensity (a.u.)
GTAAATTGTTTACTATCGAATGTACATGCTATATATATTGCGGAGTCACCTAGTGCAG	20400 fluorescence intensity (a.u.)
ATAATATTTAATATTTAATTAATTATGTGCTAATAAATCGCGGAGTCACCTAGTGCAG	14300 fluorescence intensity (a.u.)
TGAGGAGCAATTAATGAGTTTGATGGACAGAGATAATAGCCGGAGTCACCTAGTGCAG	9490 fluorescence intensity (a.u.)
ACTTGTGTGATGTTTGGATTGATGCCAAAACTTGCCAAATCGGAGTCACCTAGTGCAG	3930 fluorescence intensity (a.u.)
ATGTATTTGCTATTAAATTAATTATAGATGATTTAGAGCTCGGAGTCACCTAGTGCAG	16300 fluorescence intensity (a.u.)
GAATAATTATTACACAATGCTAATTAATTTCACAATATTGCGGAGTCACCTAGTGCAG	38800 fluorescence intensity (a.u.)
ATGAATCTAGTCAGATTGGCCAATTTGATTTGTTTTACTCCGGAGTCACCTAGTGCAG	9360 fluorescence intensity (a.u.)
TGCTAATGACTGATTAATTAGGCTTAATAAATTCGTCTTGCGGAGTCACCTAGTGCAG	35300 fluorescence intensity (a.u.)

Sequence	binding signal
TTAATTAATTAATTTTCTTCCTAAACATATCCGCTAATCCCGGAGTCACCTAGTGCAG	53500 fluorescence intensity (a.u.)
GAAGTTTAATTATCATAAGATTGTGATGGTTATGTATGGTCGGAGTCACCTAGTGCAG	31700 fluorescence intensity (a.u.)
GATTTTGATAGGAATGTAAGTATAAAACAGAGGATTGTAACGGAGTCACCTAGTGCAG	3360 fluorescence intensity (a.u.)
TATAACTAAAATTATATTTGTAAGTTTAGTTGATATGACACGGAGTCACCTAGTGCAG	6390 fluorescence intensity (a.u.)
ATGATTGTGATTTATATTTTGAAATAAAGAGAGTAGTAATCGGAGTCACCTAGTGCAG	50500 fluorescence intensity (a.u.)
ACACATGATTTGCATGCCAACCTTATTTCTCCTTCACTTTCGGAGTCACCTAGTGCAG	16500 fluorescence intensity (a.u.)
TAACTAATTATTAATTGTTTTCCTATCATTTGATTCATTGCGGAGTCACCTAGTGCAG	53200 fluorescence intensity (a.u.)
AATATTAGATTGGCTATAGATGAATTGTAGCTAGTAGTTGCGGAGTCACCTAGTGCAG	54100 fluorescence intensity (a.u.)
TAATTTATTAATTTATTATTAGAGTATATATATTTCAAGACGGAGTCACCTAGTGCAG	6800 fluorescence intensity (a.u.)
AATCAACTAACTAATCATGGGATTAACCAAAACTAATTCTCGGAGTCACCTAGTGCAG	3800 fluorescence intensity (a.u.)
TGCTAATGATGGATTAATTAAGCTTAATAAATTCATCTCGCGGAGTCACCTAGTGCAG	53700 fluorescence intensity (a.u.)
CATTGATTGGCCAGCCGAGGTCTAGCCTCAACCTAGCGTGCGGAGTCACCTAGTGCAG	54800 fluorescence intensity (a.u.)
ATCACCGACTAATTAATTAATTAATTAATCATCCTTGATTCGGAGTCACCTAGTGCAG	38800 fluorescence intensity (a.u.)
ATTGATTTGATGAAACTAATTTAATATTATAAATATTATTCGGAGTCACCTAGTGCAG	26000 fluorescence intensity (a.u.)
AATGGGAACTAATGGGCCGGATTGACTACTTTGCTACATTCGGAGTCACCTAGTGCAG	3240 fluorescence intensity (a.u.)
CCTAATTGCACCATGATTTGATAATGTTGTGCTACAGTAACGGAGTCACCTAGTGCAG	42600 fluorescence intensity (a.u.)
CATCTTTGACCGGTTAAATTAGATCCTGTTCTAGATGAGGCGGAGTCACCTAGTGCAG	3480 fluorescence intensity (a.u.)
GTTATGATTAATTGCGCCATTAGGATATTAATTAATCTGGCGGAGTCACCTAGTGCAG	54500 fluorescence intensity (a.u.)
ATAAATTAATCCAGGCGTGATCTCCCGGCGCCCGCACGCGCGGAGTCACCTAGTGCAG	7300 fluorescence intensity (a.u.)
TCTAATGATAAATCATTTATCACTAATTGTAAGAGTGGTACGGAGTCACCTAGTGCAG	53400 fluorescence intensity (a.u.)
ATAATCCCTTGCGATTTATATTGAATTAATAGTTCTTGTTCGGAGTCACCTAGTGCAG	65000 fluorescence intensity (a.u.)

Source: publication PMC7819943, “Rice protein-binding microarrays: a tool to detect cis-acting elements near promoter regions in rice”
